Assay outcomes: PubChem, National Center for Advancing Translational Sciences (NCATS)
KB-V1 cytotox – qHTS assay for MDR1-selective chemotherapeutics: Primary screen using the drug-selected MDR subline cells KB-V1 | KB-V1 MDR cells viability, CellTiter-Glo, 72 h | Potency, µM (series often up to 46.1 µM), actives largely listed as cytotoxic | actives 3.4% (n = 400,000); also: nearly all actives have a fitted effect of over 60% in size
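qHTS viability screen in drug-selected KB-V1 MDR cells: 72 h compound treatment at 37 degrees C, ATP luminescence end point.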
RORg inh – qHTS for inhibitors of ROR gamma transcriptional activity; Potency, µM (doses to about 53.6 µM), actives largely listed as inhibitors; Drosophila S2 Gal4-RORgamma UAS-luciferase reporter, 20 h; actives 5.4% (n = 310,000); Nuclear receptor ROR-gamma (Mus musculus), P51450; also: nearly all actives have a fitted effect of over 60% in size
Target sequence (P51450 whole entry, looked up, the tested form may be a part): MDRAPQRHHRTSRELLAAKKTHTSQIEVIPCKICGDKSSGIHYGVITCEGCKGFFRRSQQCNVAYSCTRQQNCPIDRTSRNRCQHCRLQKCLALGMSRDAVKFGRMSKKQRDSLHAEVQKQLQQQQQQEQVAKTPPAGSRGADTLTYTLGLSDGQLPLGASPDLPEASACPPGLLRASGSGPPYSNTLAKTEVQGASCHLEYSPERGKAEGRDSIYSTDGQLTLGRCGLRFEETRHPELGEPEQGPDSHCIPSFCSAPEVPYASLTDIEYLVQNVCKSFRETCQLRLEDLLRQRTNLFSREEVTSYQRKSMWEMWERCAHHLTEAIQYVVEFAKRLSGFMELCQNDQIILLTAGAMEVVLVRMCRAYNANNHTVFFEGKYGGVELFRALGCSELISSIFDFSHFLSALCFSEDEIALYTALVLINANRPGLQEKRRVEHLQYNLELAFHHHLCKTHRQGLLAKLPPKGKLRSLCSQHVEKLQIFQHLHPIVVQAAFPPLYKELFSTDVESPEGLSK
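Stable Schneider cell line, Gal4 DNA-binding domain fused to ROR gamma, UAS-luciferase. Cmpd 1 hr RT → CuSO4 700 uM final → 20 hr RT → luciferase reagent 10 min → luminescence.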
MCF10A rerep – A quantitative high throughput screen for small molecules that induce DNA re-replication in MCF 10a normal breast cells | MCF 10A DNA re-replication, Hoechst nuclear intensity, 48 h | Potency, µM (top dose mostly 46.1 µM), usual class: activators | actives 2.9% (n = 350,000) | AID 624296, 2012; also: nearly all actives have a fitted effect of over 50% in size
SW480 rerep – A quantitative high throughput screen for small molecules that induce DNA re-replication in SW480 colon adenocarcinoma cells; SW480 DNA re-replication, Hoechst DNA content imaging, 48 h; Potency, µM (doses to about 46.1 µM), hits mostly activators; actives 1.8% (n = 340,000); AID 624297, 2012; also: nearly all actives have a fitted effect of over 55% in size
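Readout is total intensity of Hoechst-stained nuclei, excited at 405 nm and collected at 500-530 nm. Compound treatment lasted 48 hr at 37 C in 5% CO2 before staining.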
KB-3-1 tox – qHTS assay for MDR1-selective chemotherapeutics: Primary screen using the parental adenocarcinoma cell KB-3-1; actives 1.4% (n = 400,000); KB-3-1 viability, CellTiter-Glo ATP luminescence, 72 h; Potency, µM (titrated, usually from 46.1 µM), actives largely listed as cytotoxic; AID 1347075, 2019; also: nearly all actives have a fitted effect of over 60% in size
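Parental KB-3-1 adenocarcinoma cells in phenol-red-free DMEM with 10% FBS were pin-treated with compounds at several concentrations, incubated 72 h at 37 °C, and viability read by CellTiter-Glo luminescence; concentration-effect curves were fitted after normalization.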
VP16 counter – VP16 counterscreen qHTS for inhibitors of ROR gamma transcriptional activity | Drosophila S2 Gal4-VP16 UAS-luciferase, luminescence, 20 h | Potency, µM (top dose mostly 53.6 µM), usual class: inhibitors | actives 3.5% (n = 310,000) | AID 2546, 2010;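 also: Gal4-VP16 expression switched on by copper sulfate through the metallothionein promoter; nearly all actives have a fitted effect of over 50% in size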
Hits are given with their value; 0 = inactive; ? = inconclusive; - = no result shown; ! = not confirmed by another sample; [ ] = remark or other dose. This is a sample that favours compounds with a hit; in the whole collection about 10% have one here. Calls follow the shape of the dose curve; as a rule, active = well fitted curve in the direction sought with a large enough effect; inconclusive = small, poorly fitted or top-dose-only effect, or another doubt; inactive = no such curve, though single readings can be large; an effect the other way counts as inactive or inconclusive.

SMILES	KB-V1 cytotox	RORg inh	MCF10A rerep	SW480 rerep	KB-3-1 tox	VP16 counter
CC(C)C[C@H](NC(=O)c1nc[nH]c1C(=O)NCC(=O)OC(C)(C)C)C(=O)OC(C)(C)C	0	7.1µM	0	0[9.22 µM]	0	?
Cc1cc(NC(=O)CSc2nc(-c3cccs3)nc3ccccc23)no1	?	-	15µM	5.8µM	5.8µM	-
COc1ccc(CNC(=O)c2sc(=O)n(Cc3ccccc3OC)c2C)cc1	9.2µM	-	-	-	?	-
CCn1c(SCC(=O)Nc2nccs2)nnc1-c1ccc(S(=O)(=O)N2CCCCCC2)cc1	?	0	0	0	0	0
Cc1cc(O)ccc1Nc1nc2ccccc2nc1Nc1ccc(O)cc1C	0	0	18µM	?	0	0
O=C1C2CCCN2C(c2ccc(F)cc2)N1c1nccs1 (centres undefined)	0	?	0	0	0	0
COC(=O)c1sccc1NC(=O)Nc1ccc(C)cc1C	0	?	0	0	0	?
CC(C)NC(=O)C1(C)CSCC(=O)N1CCCN1CCOCC1 (centres undefined)	0	-	-	-	0	-
CC(=O)NC(=S)c1c(N)n(Cc2ccccc2)c(=O)n(C)c1=O	-	2.82µM	-	-	-	2.82µM
CCn1cc2nc(SCc3cc(C)ccc3C)n(Cc3ccc(C)cc3)c(=O)c2n1	0	-	-	-	0	-
Cc1noc(C)c1-c1ccc2ncnc(N(C)Cc3ccco3)c2c1	-	13µM	-	-	-	?
O=C1[C@H]2[C@H]3[C@H](O)[C@H](O)C/C(=N/OCc4ccccc4)[C@@H]3CC[C@@H]2C(=O)N1Cc1ccccc1	-	0[10 µM]	-	-	-	0[10 µM]
COc1ccccc1Nc1c2ccccc2nc2ccccc12	15µM	0	?	?	?	?
Cc1ccccc1-c1nnc(-c2ccc(Br)cc2)o1	0	0	?	0	0	2.82µM
O=C(Nc1nnc(C2=COCCO2)o1)c1ccc(Br)cc1	-	0.79µM	-	-	-	0.5µM
Cc1ccc(CC(=O)Nc2nc3c(s2)CCCC3)cc1	?	0	?	0	?	0
COc1cccc(NC(=O)c2oc3ccccc3c2NC(=O)c2ccc(OC(C)C)cc2)c1	0	-	-	-	0	-
O=C(O)c1ccccc1OC(C(=O)Nc1cc(Cl)cc(Cl)c1)c1ccccc1 (centres undefined)	?	0	21µM	?	0	0
Oc1cc(NCc2ccc(Cl)cc2)cc2cccnc12	0	-	0	0	16µM	-
CC(=O)OC[C@@H]1O[C@H](CCO/N=C(\C)CCC(=O)OC[C@@H]2O[C@H](C#Cc3ccccc3)C=C[C@@H]2Oc2ccc(C)cc2)C=C[C@@H]1OC(C)=O	-	0[10 µM]	-	-	-	0[10 µM]
COc1ccc(C2CC(c3ccccc3)Nc3nc(NC(=O)c4cccs4)nn32)cc1 (centres undefined)	0	2.8µM	0	0	0	5.6µM
C=C1CCc2c([nH]c3ccc(OCC(C)C)cc23)C1=O	?	14.1µM	4.61µM	?	?	?
COc1ccc(OC)c(NC(=O)CC2C(=O)NCCN2C(=O)C(F)(F)F)c1 (centres undefined)	0	-	-	-	0	-
CC1(C(=O)NS(=O)(=O)c2ccc(C#N)cc2)CCN1C(=O)C1(c2ccccc2)CCCC1 (centres undefined)	0	-	-	-	0	-
COC(=O)NC(c1ccccc1)c1c[nH]c2ccc(OC)cc12 (centres undefined)	-	0	-	-	-	0
SMILES	KB-V1 cytotox	RORg inh	MCF10A rerep	SW480 rerep	KB-3-1 tox	VP16 counter
COC(=O)C[C@H]1c2ccccc2S(=O)(=O)N1c1ccc(N(C)C)cc1	?	-	-	-	0	-
O=C(c1ccco1)N1CCN(c2ncnc3c2[nH]c2ccc(Cl)cc23)CC1	-	0	?	0	-	14.1µM
CCOC(=O)c1ccc2c(c1)N(Cc1cccc(C(F)(F)F)c1)C(=O)c1ccccc1S2(=O)=O	?	-	-	-	0	-
N=c1c(C(=O)NC2CCCC2)cc2c(=O)n3ccccc3nc2n1Cc1ccccc1	0	0	?	?	0	0
O=C(NN=Cc1cc(Cl)ccc1[N+](=O)[O-])c1ccco1	14.6µM	-	0	0	0	-
O=C(CN(c1ccc2c(c1)OCCO2)S(=O)(=O)c1ccccc1)NCc1ccc(Cl)cc1	3.7µM	0	?	0	0	0
CC(C)c1nc2sc3c(SCC(=O)NCc4ccco4)ncnc3c2c2c1CCC2	0	0	14.6µM	0	0	0
CCCC[n+]1c(/C=C/c2c(OC)cc(OC)cc2OC)ccc2ccccc21	0	-	-	-	0	-
NC(=S)N/N=C1\CCOc2ccc(Cl)cc21	?	3.2µM	0	0	?	8.9µM
Cn1c(=NC(=O)c2ccco2)sc2ccccc21	16.4µM	0	0	0	?	0
O=C(Nc1ccccc1)N1CC2(CCN(C(=O)c3ccncc3)CC2)C1	-	0	-	-	-	0
CC(NC(=S)Nc1cccc(F)c1)C(c1cccs1)N1CCOCC1 (centres undefined)	0	8.9µM	0	0	0	?
NC(=S)NNC(=O)c1ccccc1	0	2.8µM	0	?	0	22µM
CCOc1ccc(-c2nnc(SCC(=O)NCc3ccccc3)nc2-c2ccc(OCC)c(OC)c2)cc1OC	0	-	-	-	0	-
COc1ccc(C(=O)NNc2ncnc3c2cnn3-c2ccc(C)cc2C)cc1	0	-	-	-	0	-
O=C(c1ccco1)N1CCN(c2c(-c3ccccc3)c3cc(Cl)ccc3[nH]c2=O)CC1	0	2µM	0	0	0	?
CN(C)NC(=S)Nc1ccc(S(=O)(=O)N2CCCCC2)cc1	0	2.8µM	0	0	0	5.6µM
CN(c1cccc(Cl)c1)S(=O)(=O)c1cccc(C(=O)Nc2nc3ccccc3[nH]2)c1	?	2.8µM	8.2µM	?	15µM	3.5µM
Cc1ccccc1-c1cc(C(=O)Nc2nc3c(s2)CCCC3)c2ccccc2n1	0	10µM	0	0	0	0
COc1ccc(Nc2c3c(nc4ccccc24)CCCC3)cc1OC	?	0	0	0	?	0
COc1ccc(Cl)cc1NC(=O)NCCc1c(C)nn(C)c1C	0	-	-	-	0	-
Cc1cccc(OCC(=O)Nc2ccccc2OCc2cc(=O)n3cc(C)ccc3n2)c1	0	-	-	-	0	-
N#C/C(=C\c1c(N2CCCCCC2)nc2ccccn2c1=O)C(=O)NC1CCS(=O)(=O)C1 (centres undefined)	0	0	0	0	0	0
COc1ccc(-c2c(-c3cc(OC)c(OC)c(OC)c3)noc2C)cn1	1.64µM!	0	1.64µM	7.31µM	1.64µM	0
CCCNC(=O)c1ccc2c(c1)sc1nc(-c3ccc(C)cc3)cn12	0	-	-	-	0	-
O=C(Cn1nnc(-c2ccccc2)n1)N/N=C/c1cccc([N+](=O)[O-])c1O	0	1.78µM	0	?	?	?
O=C(NC(=S)Nc1ccc(Oc2ccc(Cl)cc2)cc1)c1ccccc1	?	3.55µM	?	0	?	7.94µM
